These results are taken from PubChem BioAssay (NCATS).

Records with an inconclusive call do not appear. The source made the active and inactive calls. Unless noted, calls follow the shape of the dose curve; as a rule, active = well fitted curve in the direction sought with a large enough effect; inconclusive = small, poorly fitted or top-dose-only effect, or another doubt; inactive = no such curve, though single readings can be large; an effect the other way counts as inactive or inconclusive.

The nature of assay [1]: Cellular Toxicity (caspase-3) Jurkat (AID 655).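 Also: cells exposed to compound for 16 h at 37 °C before reading.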 Conditions: Jurkat caspase-3 activation, luminescence; caspase-3 activation: at 92.2 µM (top of the series), DMSO = 0%, tamoxifen = 100%. The method in brief:
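Jurkat cells (5000/well) in complete medium exposed 16 h at 37 C; caspase-3/7 activity read by Caspase-Glo luminescence after 20 min at room temperature. Normalized to DMSO and 100 uM tamoxifen; AC50 from Hill fits.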

Assay [2] in a line: Cellular Toxicity (caspase-3) MRC-5 (AID 659). The note with it: MRC-5 cells, luminescence, normalized: DMSO 0%, 10 µM staurosporine 100%; series mostly up to 91.7 µM. The method in brief: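 Luminescent Caspase-Glo 3/7 read-out (1 h, room temperature) after a 16 h, 37 °C compound exposure of MRC-5 lung fibroblasts at 1500 cells/well. Concentration-response AC50 from Hill equation; 0% DMSO, 100% 10 uM staurosporine.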

Assay [3] addresses Cytochrome P450 3A4 (Homo sapiens) (UniProt P08684). As to the kind of experiment: qHTS Assay for Inhibitors and Substrates of Cytochrome P450 3A4 (AID 884). Also: % is scaled to controls: 0 for no effect and ±100 for the full control effect; nearly all actives have a fitted effect of over 50% in size. Conditions: recombinant CYP3A4, Luciferin-PPXE luminescence; series mostly up to 57.1 µM. The method in brief: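 Luminescent readout of luciferin produced by CYP3A4 (20 nM) dealkylation of Luciferin-PPXE, 25 uM (its KM). NADPH-driven reaction ran 60 min at RT after 10 min compound preincubation; data scaled to 57 uM ketoconazole as 100% inhibition.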
For orientation: In qHTS, concentration-response curves come from the screen itself.

Assay [4] can be described thus: Cell Viability - LYMP2-001 (AID 921). Also: nearly all actives have a fitted effect of over 70% in size. Also: potency is read from the fitted curve at half-maximal effect. Conditions: LYMP2-001 lymphoblastoid cell viability; series mostly up to 92.2 µM. The method in brief: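 Human lymphoblastoid LYMP2-001 cells, 2500 per well, in complete medium, treated 24 h at 37 C. Viability from cellular ATP by CellTiter-Glo luminescence; AC50 from Hill-equation fits of qHTS concentration-response.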
A short description of assay [5]: MultiTox-Fluor Cytotoxicity Assay - LYMP1-002 - Dead Cells (AID 960).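 Also: 0% = DMSO and 100% = tetraoctylammonium bromide; nearly all actives have a fitted effect of over 60% in size.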 Conditions: LYMP1-002 lymphoblastoid cells, dead-cell protease fluorescence; series mostly up to 46.1 µM. The method in brief:
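Readout: fluorescence at 485/520 from cell-impermeant bis-AAF-R110 cleaved by proteases leaking from damaged cells. LYMP1-002 lymphoblastoid line, 16 hr compound treatment at 37 C, concentration-response in qHTS format; Hill-equation AC50 values.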

Assay [6] is described as follows: Cell Viability - LYMP2-005 (AID 967).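 Also: plate controls were DMSO only for no effect and 92 µM tetraoctylammonium bromide control for full effect.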 Conditions: LYMP2-005 lymphoblastoid cell viability; series mostly up to 92.2 µM. The method in brief:
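Human lymphoblastoid LYMP2-005 cells, 2,500 per well in complete medium, rested 5 h at 37C then compound-treated 24 h at 37C. Intracellular ATP read by CellTiter-Glo luminescence after 30 min at room temperature; AC50 from Hill-equation fits of concentration-response data.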

Assay [7] is described as follows: Cell Viability - LYMP2-015 (AID 971). Also: nearly all actives have a fitted effect of over 55% in size. Also: potency is read from the fitted curve at half-maximal effect. The note with it: LYMP2-015 lymphoblastoid cell viability; series mostly up to 92.2 µM. The procedure, abridged:
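qHTS cytotoxicity: 2500 cells/well, 5 hr 37 C, compound 24 hr 37 C, CellTiter-Glo 30 min RT, luminescence. Loss of ATP = toxicity; AC50 via standard Hill fit.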

Assay [8] is described as follows: Cell Viability - LYMP2-002 (AID 977).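 Also: compound exposure lasted 24 h at 37 °C; plate controls were DMSO only for no effect and 92 µM tetraoctylammonium bromide for full effect.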 The note with it: LYMP2-002 lymphoblastoid cell viability, qHTS; series mostly up to 92.2 µM. The method in brief:
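Human lymphoblastoid cells (2500/well) in complete medium were preincubated 5 hr at 37 C, then exposed to compounds for 24 hr at 37 C. Intracellular ATP was read by CellTiter-Glo luminescence; AC50 came from Hill-equation concentration-response fits.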

A short description of assay [9]: Cell Viability - LYMP2-010 (AID 981). Also: nearly all actives have a fitted effect of over 55% in size. Also: potency is read from the fitted curve at half-maximal effect. The note with it: LYMP2-010 lymphoblastoid cell viability, qHTS; series mostly up to 92.2 µM. The method in brief: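 qHTS cytotoxicity, 1536-well: 2500 cells/well, 5 hr settle, 24 hr compound at 37 C, CellTiter-Glo 30 min RT, luminescence read. Decrease in ATP = toxicity; AC50 via standard Hill equation. Positive control tetraoctylammonium bromide.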

Assay [10] in a line: Cell Viability - LYMP2-020 (AID 986).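 Also: plate controls were DMSO only for no effect and tetraoctylammonium bromide at 92 µM for full effect; nearly all actives have a fitted effect of over 55% in size.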 The note with it: series mostly up to 92.2 µM. The procedure, abridged: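 qHTS, 2500 cells/well; 5 hr then 24 hr compound exposure, 37 C; CellTiter-Glo luminescence after 30 min RT; ATP decrease taken as cytotoxicity; AC50 via Hill equation; tetraoctylammonium bromide positive control.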
Assay [11] is described as follows: Cell Viability - LYMP2-022 (AID 987). Also: nearly all actives have a fitted effect of over 55% in size. Also: potency is read from the fitted curve at half-maximal effect. Conditions: LYMP2-022 lymphoblastoid cell viability; series mostly up to 92.2 µM. The procedure, abridged:
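Luminescent ATP read-out (CellTiter-Glo, 30 min, RT) after 24 hr, 37 C compound exposure of 2500 human lymphoblastoid cells/well in complete medium. Cytotoxicity taken as concentration-dependent ATP loss; AC50 from standard Hill equation.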

The nature of assay [12]: qHTS assay for small molecule agonists of retinoid X receptor alpha signaling (AID 588544). Conditions: HEK293T RXRa-UAS-bla, beta-lactamase reporter, 18 h; 530 nm emission.
A short description of assay [13]: qHTS assay for small molecule antagonists of retinoid X receptor alpha signaling (AID 588546; active = well fitted inhibition curve with a large enough effect in the signal ratio, with a control signal flat, not every such curve was filed as active; the % refers to the signal ratio;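 also: cells stimulated with 9-cis-retinoic acid as agonist; % is scaled to controls: 0 for no effect and ±100 for the full control effect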). The note with it: HEK293T RXRa-UAS-bla, beta-lactamase ratio, antagonist mode; measured here: W530 green channel, cytotoxicity proxy. The procedure, abridged:
(§1)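 Beta-lactamase reporter inhibition, read as CCF4 fluorescence ratio (ex 405, em 460/530 nm) after 2 h at RT. HEK293T UAS-bla cells, 2500/well, were stimulated with 9-cis-RA at 500 or 100 nM final alongside test compound for 18 h at 37 C.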

The target in assay [14] is Retinoic acid receptor RXR-alpha (Homo sapiens) (UniProt P19793). The description is as above. The note with it: HEK293T RXRa-UAS-bla, beta-lactamase ratio, antagonist mode. The method in brief: as §1
Retinoic acid receptor RXR-alpha (Homo sapiens), sequence (P19793 whole entry, looked up): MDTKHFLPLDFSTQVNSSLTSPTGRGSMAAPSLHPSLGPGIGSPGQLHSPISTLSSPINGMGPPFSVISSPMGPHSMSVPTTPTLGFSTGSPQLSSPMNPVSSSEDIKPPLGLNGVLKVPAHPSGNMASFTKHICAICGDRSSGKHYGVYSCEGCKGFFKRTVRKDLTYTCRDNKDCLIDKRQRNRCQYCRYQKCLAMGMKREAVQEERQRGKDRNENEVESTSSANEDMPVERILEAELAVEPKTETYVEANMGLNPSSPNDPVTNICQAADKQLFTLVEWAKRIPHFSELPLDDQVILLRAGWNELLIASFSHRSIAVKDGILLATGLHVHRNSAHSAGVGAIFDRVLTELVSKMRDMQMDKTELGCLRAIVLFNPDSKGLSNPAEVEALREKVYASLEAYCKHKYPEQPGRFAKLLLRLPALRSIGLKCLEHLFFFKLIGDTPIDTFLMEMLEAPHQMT
For assay [15], the target named is Thyroid hormone receptor beta (Homo sapiens) (UniProt P10828). As to the kind of experiment: qHTS assay for small molecule antagonists of thyroid hormone receptor beta signaling (AID 588547; active = well fitted inhibition curve with a large enough effect in the signal ratio, with a control signal flat, not every such curve was filed as active; the % refers to the signal ratio;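 also: cells stimulated with 0.4 nM T3 agonist during compound exposure; % is scaled to controls: 0 for no effect and ±100 for the full control effect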). The note with it: TR-UAS-bla HEK293, beta-lactamase ratio, antagonist mode, 18 h. The procedure, abridged:
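Inhibition of T3-driven (0.4nM final) beta-lactamase reporter activity was measured over 0.59 nM to 92 uM compound after 18 h at 37 C. The cells were GripTite HEK293 TR-UAS-bla in charcoal/dextran-stripped serum, with CCF4 ratio read-out and IC50 from Hill fits.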

Assay [16] addresses Tumor necrosis factor (Homo sapiens) (UniProt P01375). As to the kind of experiment: qHTS assay to identify small molecules that stimulate Tumor Necrosis Factor-alpha (TNF-alpha) secretion (AID 651757; active = well fitted curve in the direction sought with a large enough effect in the signal ratio; the % refers to the signal ratio; also: 0% is about no effect). The note with it: Human cells, HTRF 665/615 ratio; series mostly up to 92.2 µM. The method in brief: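 THP-1 cells, 3000/well; compound 17 hrs, 37 C; add cryptate/XL665 anti-TNF-alpha antibody pair; 3 hr RT; TR-FRET (HTRF) read of secreted TNF-alpha. Quantitative HTS format.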

Assay [17] in a line: Cell Viability - SK-N-SH (AID 435; calls by dose curve;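 also: potency is read from the fitted curve at half-maximal effect; compound exposure lasted 40 h at 37 °C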). Conditions: SK-N-SH neuroblastoma cell viability qHTS. The procedure, abridged: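 SK-N-SH neuroblastoma cells (1500/well) treated 40 h at 37 °C in complete medium; viability read as cellular ATP by CellTiter-Glo luminescence. Normalized to DMSO and 100 uM tamoxifen; AC50 from Hill fits of qHTS concentration-response.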
A short description of assay [18]: Cell Viability - N2a (AID 540).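 Also: plate controls were DMSO alone for no effect and tamoxifen control for full effect; nearly all actives have a fitted effect of over 45% in size.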 Conditions: N2a mouse neuroblastoma cell viability; activity change, negative = cytotoxicity: at 92.2 µM (top of the series). The method in brief:
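N2a mouse neuroblastoma, 1500 cells/well, 5 hr settle; compound 40 hr, 37 °C; CellTiter-Glo 20 min RT; luminescence; Hill-fit AC50.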

Assay [19] in a line: Cell Viability - Renal Proximal Tubule (AID 545). Also: nearly all actives have a fitted effect of over 40% in size. The note with it: renal proximal tubule cells viability; series mostly up to 91.7 µM. The procedure, abridged: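 Rat renal proximal tubule primary cells, 1000/well, exposed to compounds for 40 hr at 37 °C in complete medium; cellular ATP read by CellTiter-Glo luminescence. AC50 from concentration-response fitted with standard Hill equation.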

For assay [20], the target named is Thyroid hormone receptor beta (Homo sapiens) (UniProt P10828). As to the kind of experiment: qHTS assay for small molecule agonists of thyroid hormone receptor beta signaling (AID 588545; calls by dose curve;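 also: 0% = DMSO only and 100% = 10 nM T3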). The note with it: TR-UAS-bla GripTite HEK 293, beta-lactamase ratio, agonist mode, 18 h; series mostly up to 76.7 µM. The method in brief:
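TR-UAS-bla-GripTite HEK 293 cells in medium with 2% charcoal/dextran FBS, 0.1 mM NEAA and 1 mM sodium pyruvate were treated with titrated compounds for 18 hrs at 37 C. Beta-lactamase reporter was read with CCF4 dye (ex 405, em 460/530 nm); EC50 from Hill fits.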

Cytochrome P450 3A4 (Homo sapiens), sequence (P08684 whole entry, looked up): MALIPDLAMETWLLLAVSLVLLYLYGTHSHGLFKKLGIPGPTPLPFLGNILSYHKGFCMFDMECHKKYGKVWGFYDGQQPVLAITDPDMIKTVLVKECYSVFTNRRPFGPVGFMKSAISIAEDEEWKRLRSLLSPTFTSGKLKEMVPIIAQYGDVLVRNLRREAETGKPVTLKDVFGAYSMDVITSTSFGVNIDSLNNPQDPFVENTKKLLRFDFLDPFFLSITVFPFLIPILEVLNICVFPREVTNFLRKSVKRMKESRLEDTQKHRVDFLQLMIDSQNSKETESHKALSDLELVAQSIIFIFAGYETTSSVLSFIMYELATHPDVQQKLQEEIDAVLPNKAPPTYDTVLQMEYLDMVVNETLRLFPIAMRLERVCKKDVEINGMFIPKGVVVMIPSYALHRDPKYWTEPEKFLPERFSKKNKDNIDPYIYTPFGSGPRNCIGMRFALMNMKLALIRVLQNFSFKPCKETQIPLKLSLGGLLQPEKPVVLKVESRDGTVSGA
Tumor necrosis factor (Homo sapiens), sequence (P01375 whole entry, looked up): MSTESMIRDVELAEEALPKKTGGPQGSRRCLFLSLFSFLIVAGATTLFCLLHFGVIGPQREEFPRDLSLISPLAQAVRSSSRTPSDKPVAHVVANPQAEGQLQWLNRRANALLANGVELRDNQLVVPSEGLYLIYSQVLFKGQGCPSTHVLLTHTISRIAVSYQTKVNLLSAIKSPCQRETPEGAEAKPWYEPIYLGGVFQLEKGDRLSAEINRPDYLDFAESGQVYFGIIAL
Thyroid hormone receptor beta (Homo sapiens), sequence (P10828 whole entry, looked up): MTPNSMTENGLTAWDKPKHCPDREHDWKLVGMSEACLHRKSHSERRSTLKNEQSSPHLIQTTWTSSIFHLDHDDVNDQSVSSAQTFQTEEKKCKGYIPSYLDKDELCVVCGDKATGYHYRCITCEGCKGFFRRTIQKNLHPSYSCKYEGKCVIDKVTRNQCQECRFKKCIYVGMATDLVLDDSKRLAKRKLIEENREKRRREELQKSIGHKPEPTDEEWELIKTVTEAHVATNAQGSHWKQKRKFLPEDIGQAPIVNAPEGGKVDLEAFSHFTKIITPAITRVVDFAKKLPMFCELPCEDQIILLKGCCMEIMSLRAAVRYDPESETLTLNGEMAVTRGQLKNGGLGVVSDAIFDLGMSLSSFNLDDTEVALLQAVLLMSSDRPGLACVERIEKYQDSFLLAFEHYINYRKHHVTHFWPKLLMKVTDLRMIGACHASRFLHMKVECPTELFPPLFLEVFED

As for `Oc1c(Cl)c(Cl)cc(Cl)c1Cl`, in assay [1], the caspase-3 activation was 83.2% (active). Further, the outcome in assay [2] and in assay [16] was inactive. For the same molecule, the Potency entry in assay [3], in [4], in assay [5], in assay [6], in assay [7] and in [8] was “inactive” in each case. In addition, the Potency entry in assay [9], in assay [10] and in assay [11] was “inactive” each time. Besides, the max response in assay [12] was 19.2%; in assay [13] it was -8.85%; in assay [14], -10.3% (inactive). The activity change % (negative = inhibition) in assay [15] was 23.1% (inactive).
As for `Clc1cc(Cl)c(Cl)c(Cl)c1`, in assay [17], the Potency is > 92 µM (inactive). The Potency result in assay [18], in assay [3], in assay [4], in assay [5], in assay [6] and in assay [7] was “inactive” throughout. Besides, the Potency entry in assay [8], in assay [9], in [10], in [11] and in assay [20] was “inactive” each time. In addition, the outcome in [19], in [2] and in assay [16] was inactive. The caspase-3 activation in [1] is 0.108% (inactive). Further, the figures for the max response in assay [12], in assay [13] and in assay [14] were 0.707%, -0.278% and 14.2% (inactive), respectively. Also, in [15], the activity change % (negative = inhibition) is -16.6% (inactive).
As to `O=[N+]([O-])c1ccccc1O`, the Potency in [17] is > 92 µM (inactive). The Potency result in assay [18], in assay [3], in [4], in assay [5], in assay [6] and in assay [7] was “inactive” in each case. The Potency entry in [8], in [9], in assay [10], in [11] and in assay [20] was “inactive” throughout. The outcome in [19], in assay [2] and in assay [16] was inactive. Also, the caspase-3 activation in assay [1] was 1.37% (inactive). Also, the max response is -4.21% in assay [12], -5.99% in assay [13] and -20.2% (inactive) in [14]. In addition, the activity change % (negative = inhibition) in [15] is -16.2% (inactive).
Take `C=CC(=O)OCC(C)C`: the Potency in assay [17] is > 92 µM (inactive). Further, the Potency entry in assay [18], in assay [3], in assay [4], in assay [5], in assay [6] and in [7] was “inactive” each time. Further, the Potency result in assay [8], in assay [9], in assay [10], in [11] and in [20] was “inactive” throughout. Besides, the call in assay [19], in assay [2] and in assay [16] was inactive. The caspase-3 activation in [1] is 0.654% (inactive). Further, the max response in assay [12] is -3.12%; in assay [13] it was 4.12%; in assay [14], 5.4% (inactive). Moreover, the activity change % (negative = inhibition) in assay [15] is -1.18% (inactive).
Consider `N#CC(Br)Br`, for which the Potency in [17] was > 92 µM (inactive); in assay [9], 50.1 µM (active). Also, the Potency entry in assay [18], in assay [3], in assay [4], in assay [5], in assay [6] and in assay [20] was “inactive” in each case. Moreover, the outcome in assay [19] and in [16] was inactive. For the same molecule, the max response in [12] was 0.349%; in assay [13], -2.67%; in assay [14] it was 18.7% (inactive). Further, the activity change % (negative = inhibition) in assay [15] is 17% (inactive).
Turning to `CN(C)c1ccc(N)cc1`, the Potency in assay [17] was 41.7 µM (active); in [4] it was 50.1 µM (active); in [7], 50.1 µM (active); in assay [9], 50.1 µM (active); in [11], 50.1 µM (active). Besides, the activity change, negative = cytotoxicity in assay [18] is -109% (active). In addition, the caspase-3 activation in [1] was -4.87% (inactive). In addition, the molecule was classed as inactive in assay [2]. Further, the Potency entry in assay [5] and in assay [20] was “inactive” in each case. The max response was -18.3% in [12], -13% in [13] and -17.1% (inactive) in [14]. The activity change % (negative = inhibition) in assay [15] is 8.59% (inactive).
Take `CCCCOCC1CO1` (centres undefined): the Potency in assay [17] is > 92 µM (inactive). The Potency result in assay [18], in assay [3], in assay [4], in assay [5], in [6] and in assay [7] was “inactive” throughout. Further, the Potency result in [8], in assay [9], in [10], in [11] and in [20] was “inactive” in each case. Besides, the outcome in assay [19], in assay [2] and in assay [16] was inactive. In addition, the caspase-3 activation in [1] was -0.958% (inactive). In addition, the values for the max response in assay [12], in assay [13] and in [14] were 5.09%, 12.9% and 20.3% (inactive), respectively. For the same molecule, the activity change % (negative = inhibition) in assay [15] was 12.9% (inactive).
